From PubChem BioAssay AID686964 (The Scripps Research Institute Molecular Screening Center, 2013) come the findings set out here.

About 1,100 (0.3%) of roughly 370,000 compounds were called active. The full list was thinned out, with actives kept by preference. A number with no mark means an inactive call. Rule as the data show it: active = inhibition above about 13%; inactive = the rest.

For the assay, the target named is Methyl-CpG-binding domain protein 2 (Homo sapiens) (UniProt Q9UBB5). As to the kind of experiment: MBD2-DBD methyl-oligonucleotide interaction blockers – biochemical, TR-FRET, DNA-binding domain, human, primary screen (AID 686964). The conditions noted are these: MBD2 binding to methylated oligonucleotide, at 4.4 µM, hits give high values. (In general: Time-resolved FRET reads energy transfer from a long-lived donor to a nearby acceptor.)
Methyl-CpG-binding domain protein 2 (Homo sapiens), sequence (Q9UBB5 whole entry, looked up, the tested form may be a part): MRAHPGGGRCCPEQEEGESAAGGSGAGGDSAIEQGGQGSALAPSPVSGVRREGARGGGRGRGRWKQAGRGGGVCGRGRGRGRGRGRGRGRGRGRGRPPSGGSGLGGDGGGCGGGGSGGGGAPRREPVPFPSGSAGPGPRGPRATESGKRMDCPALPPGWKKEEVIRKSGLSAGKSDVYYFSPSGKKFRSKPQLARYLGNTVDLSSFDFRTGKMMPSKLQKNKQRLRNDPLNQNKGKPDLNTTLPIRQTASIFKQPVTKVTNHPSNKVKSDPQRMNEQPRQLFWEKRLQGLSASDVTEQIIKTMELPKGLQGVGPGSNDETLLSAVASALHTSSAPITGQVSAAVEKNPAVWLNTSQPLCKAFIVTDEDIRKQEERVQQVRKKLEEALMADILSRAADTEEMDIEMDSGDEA
One may read the inhibition as the change of the read-out against control, counted positive when it falls. As to `CC(=O)c1ccccc1NC(=O)COC(=O)C1COc2ccccc2O1` (centres undefined), the inhibition was 28.3% (active).
Consider `CCOC(=O)C1CCN(C(=O)C(C)(C)NC(=O)Nc2ccccc2Cl)CC1`, for which the inhibition is 1.47%.
The figure for `CCOC(=O)N1CCN(C(=O)C[C@@H]2C(=O)N(CCc3ccc(Cl)cc3)C3=CCCC[C@]32C(=O)OCC)CC1` is -2%; for `CCOc1ccc(S(=O)(=O)N2CCC(c3ccccc3)CC2)cc1C(=O)O` it is 22.6% (active); for `O=C(Nc1c2c(nn1-c1ccccc1)CS(=O)(=O)C2)C1CCCC1` it is 2.43%.
The figure for `Cc1cc(C)nc(NC(=S)N2CCN(c3ccc(C(F)(F)F)cn3)CC2)c1` is -0.18%; for `CCN(C(=O)[C@@H](C1CC1)[C@@H](O)c1ccc2ccccc2c1)c1ccccc1` it is 3.52%; for `Cc1ccc(-c2nc3c(Cl)cc(C(F)(F)F)cn3c2Cc2cccc(Cl)c2)cc1` it is -2.87%.
The result for `C[C@H]1[C@H](c2ccccc2)Oc2cc(Br)ccc2S(=O)(=O)N1Cc1cccc(F)c1` reads 8.37%; that for `COc1ccc(-n2cc(-c3ccccc3)c3c(=S)nc[nH]c32)cc1`, 14% (active); that for `COc1nc(Oc2ccc(=O)n(C)n2)nc(N(C)C)n1`, -3.73%.
For `O=S(=O)(NCC1CCCO1)c1cnc(Cl)c(Cl)c1` (centres undefined), the inhibition is 4.2%.
The figure for `CCC[C@H]1C(=O)CC[C@@]23CCCN2C(=O)CCC[C@@H]13` is -0.46%.
Consider `CC1CCCN(CCOCCOc2ccccc2-c2ccccc2)C1` (centres undefined), for which the inhibition was -4.99%.
The result for `CCOC(=O)C1CCCN(C(=O)c2ccc(C)c(F)c2)CC1` (centres undefined) reads -3.99%; that for `CCOc1ccc(Oc2c(Cl)cnn(-c3ccc(C)cc3)c2=O)cc1`, 3.14%; that for `c1ccc2cc3c(NCCN4CCOCC4)ccnc3cc2c1`, 15.3% (active).
The result for `Cc1cc(Cl)ccc1N1C(=O)CC(SCCC(=O)O)C1=O` (centres undefined) reads 2.13%; that for `Cc1ccc(NC(=O)C2CC(=O)N(c3ccc4c(c3)OCCO4)C2)cc1S(=O)(=O)N1CCCCCC1` (centres undefined), 2.94%.
The figure for `CCCC1CCC2(CCCN2CCOC(=O)NCc2ccccc2)CC1` (centres undefined) is 3.95%; for `COc1ccc(CNC(=O)c2c[nH]c3c(OC)cc(OC)cc3c2=O)cc1` it is 23.4% (active).
For the compound `O=C(CCCCCN1C(=O)C2C3C=CC(C3)C2C1=O)Nc1ccccn1` (centres undefined), the inhibition is -4.13%.
The result for `CCn1c(=O)n2n(c1=O)[C@@]1(C=C3CCCC[C@H]32)N=C(NC(=O)c2ccccc2)N(Cc2ccccc2)[C@H]1Cc1ccccc1` reads -2.62%; that for `COCCNC(=O)Nc1ccc2nc(-c3ccco3)c(-c3ccco3)nc2c1`, 53.7% (active).
